Data reported in PubChem BioAssay (NCI).
Where “and” joins values, the source holds several entries; their conditions need not be identical. Equal values may be shown once. About 83,000 compounds went through this panel and 20% of them were active in at least one assay; those are over-represented in the sample as a whole.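 Testing used 96-well plates and a 48-hour single-concentration exposure. Example: -40 means 40% of the starting cells died.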 Calls of active or inactive are those of the source. The calls were made as follows: active = growth percent below 10; inactive = the rest.

Columns and labels:
Assay in all cases: NCI-60 one-dose screen, 48 h (100 = growth as untreated, 0 = no growth, -100 = all killed)
[1] = system: NCI-H23 lung; settings: 10 µM
[2] = system: NCI-H226 lung; settings: 10 µM
[3] = system: HOP-62 NSCLC; settings: 10 µM
[4] = system: NCI-H460 lung; settings: 10 µM
[5] = system: HOP-92 NSCLC; settings: 10 µM
[6] = system: A549/ATCC NSCLC; settings: 10 µM
[7] = system: 786-0 renal; settings: 10 µM
[8] = system: COLO 205 colon; settings: 10 µM
[9] = system: DU-145 prostate; settings: 10 µM unless noted
[10] = system: K-562 leukemia; settings: 10 µM
[11] = system: MALME-3M melanoma; settings: 10 µM
[12] = system: MDA-MB-231 breast; settings: 10 µM
[13] = system: RXF 393 renal; settings: 10 µM unless noted
[14] = system: SF-268 CNS; settings: 10 µM
[15] = system: SF-295 CNS; settings: 10 µM
[16] = system: SF-539 CNS; settings: 10 µM
[17] = system: UACC-257 melanoma; settings: 10 µM
[18] = system: M14 melanoma; settings: 10 µM

Compound | growth [1] | growth [2] | growth [3] | growth [4] | growth [5] | growth [6] | growth [7] | growth [8] | growth [9] | growth [10] | growth [11] | growth [12] | growth [13] | growth [14] | growth [15] | growth [16] | growth [17] | growth [18]
O=C1NC(=O)c2cc([N+](=O)[O-])ccc21 | 105% (inactive) | 97.7% (inactive) | 101% (inactive) | 105% (inactive) | 82.3% (inactive) | 107% (inactive) | 112% (inactive) | 111% (inactive) | 112% (inactive) | 119% (inactive) | 106% (inactive) | 107% (inactive) | 108% (inactive) | 106% (inactive) | 101% (inactive) | 101% (inactive) | 104% (inactive) | 118% (inactive)
O=C(O)COc1ccc(OCC(=O)O)cc1 | -0.769% (active) | -60.2% (active) | -15% (active) | -17.8% (active) | -3.9% (active) |  | -9.28% (active) | 16% (inactive) | 5.6% (active) | 20% (inactive) | 21.3% (inactive) | 27.8% (inactive) | 24.7% (inactive) | 14.2% (inactive) | -9.53% (active) | -0.842% (active) |  | 
OC(CN1CCCC2CCCCC21)c1cc2ccccc2c2ccccc12 (configuration not stated) | 12.6% (inactive) | 39.3% (inactive) | 11.2% (inactive) | 7.08% (active) | 25.1% (inactive) |  | -11.6% (active) | -73.2% (active) | 40.3% (inactive) | -14.4% (active) | 17.7% (inactive) | -11.2% (active) |  | 45.7% (inactive) | -3.44% (active) | 27.8% (inactive) | 22.7% (inactive) | 
Cc1cc(O)c(C(C)C)cc1Cl | 106% (inactive) | 96.7% (inactive) | 95.7% (inactive) | 99.1% (inactive) | 99.9% (inactive) |  | 101% (inactive) | 107% (inactive) | 101% (inactive) | 96.8% (inactive) | 109% (inactive) | 104% (inactive) | 120% (inactive) | 99.3% (inactive) | 100% (inactive) | 105% (inactive) |  | 101% (inactive)
CC(C)(C)CC(C)(C)c1ccc(OCCO)cc1 | 106% (inactive) | 105% (inactive) | 110% (inactive) | 117% (inactive) |  | 96.4% (inactive) | 109% (inactive) | 110% (inactive) | 111% (inactive) | 93.4% (inactive) | 158% (inactive) | 106% (inactive) | 119% (inactive) | 108% (inactive) | 109% (inactive) | 96.8% (inactive) | 108% (inactive) | 
CCC(C)(C)c1cc(O)c(C(C)(C)CC)cc1O | 38.5% (inactive) | 41.8% (inactive) | 54.8% (inactive) | 21.2% (inactive) | -7.38% (active) |  |  | 40.7% (inactive) | 76.5% (inactive) | 39.8% (inactive) | 102% (inactive) | 6.91% (active) | 32.5% (inactive) | 43.3% (inactive) | 24.6% (inactive) | 43% (inactive) | 51% (inactive) | 
COc1c(O)cc2oc3cc(O)c(CC=C(C)C)c(O)c3c(=O)c2c1CC=C(C)C | 54.6% (inactive) | 72.9% (inactive) | 75.7% (inactive) | 28.4% (inactive) | 77% (inactive) |  | 78.4% (inactive) | 95.2% (inactive) | 62% (inactive) | 26.7% (inactive) | 87.4% (inactive) | 40.2% (inactive) | 83% (inactive) | 57.9% (inactive) | 56.2% (inactive) | 89% (inactive) |  | 
Cc1nc(N=C(N)N)nc2ccc3ccccc3c12 | 27.6% (inactive) | 25.8% (inactive) | -14% (active) | -44.4% (active) | -25.5% (active) |  | 10.8% (inactive) | -16.4% (active) | 5.58% (active) | -4.93% (active) | -37.8% (active) | -0.868% (active) | 4.87% (active) | -25.4% (active) | 1.84% (active) | 4.58% (active) | -9.97% (active) | 
C[n+]1c2cc(N)ccc2cc2ccc(N)cc21 |  | -14.9% (active) [middle of 4 runs] |  |  | 43.9% (inactive) and 8.02% (active) and -29.2% (active) |  |  |  |  |  | -62% (active) and -11.9% (active) and -51.7% (active) | 14.5% (inactive) [middle of 4 runs] | -34.2% (active) and 5.66% (active) and -8.06% (active) |  |  | 10.8% (inactive) and 19.8% (inactive) and -3.57% (active) |  | 
